{"source": "the supplement of paper PMC9925115"}
{"system": "FLX1 + dox-induced PRKAR1A G325D", "assay": "difference in log2 fold change of viability vs plate median (dox-induced PRKAR1A G325D minus uninduced); higher = compound less effective when PKA is inhibited", "settings": "concentration: not stated (2 or 5 uM); 5 days", "method": "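For each plate a log2 fold change vs the plate median was derived, and the values without dox were subtracted from those with dox, averaged over three biological replicates.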"}
{"molecule": "C=CC(=O)Nc1cccc(Sc2nc(Nc3ccc(N4CCN(C)CC4)cc3)ncc2Cl)c1", "difference in log2 fold change of viability": 0.0442}
{"molecule": "COc1cccc2cc(-c3nc([C@H]4CC[C@H](C(=O)O)CC4)n4ncnc(N)c34)[nH]c12", "difference in log2 fold change of viability": 0.812}
{"molecule": "O=C1NCCc2[nH]c(-c3ccncc3)cc21", "difference in log2 fold change of viability": 0.179}
{"molecule": "Nc1nccc(Oc2ccc(NC(=O)c3c[nH]cc(-c4ccc(F)cc4)c3=O)cc2F)c1Cl", "difference in log2 fold change of viability": -0.00105}
{"molecule": "C=CC(=O)Nc1cccc(Oc2nc(Nc3ccc(N4CCN(C)CC4)cc3)ncc2Cl)c1", "difference in log2 fold change of viability": -0.131}
{"molecule": "Cc1ccc(C(=O)Nc2ccc(CN3CCN(C)CC3)c(C(F)(F)F)c2)cc1C#Cc1cnc2[nH]ncc2c1", "note": "[GZD824 Dimesylate]", "difference in log2 fold change of viability": 0.11}
